# From PubChem
# HCMV antiviral = human cytomegalovirus inhibition. HFF cells, HCMV-luciferase reporter, 72 h; stronger effect = lower value. 410,000 compounds, 4.5% hits. activity change, negative = inhibition, % at 57.5 µM; in the data active means activity change below about -60%; inconclusive means no clear call, values can overlap the other calls; inactive means above about -39%
#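 After 16 h attachment at 37C, HFF cells received test compound and HCMV-luciferase (1 PFU/cell); reporter luminescence read 72 h later, data normalized against buffer-only and known inhibitor Salinomycin.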
# FBPA Giardia inh = Giardia lamblia aldolase inhibition; purified Giardia FBPA; Potency, µM (titrated, usually from 59.6 µM), for inactives: top-dose activity, negative = inhibition, hits mostly inhibitors; 290,000 compounds, 0.71% hits; AID 2451; further: potency means the concentration at half of the fitted maximal effect; nearly all actives have a fitted effect of over 55% in size
# Target sequence (A8B2U2 whole entry, looked up): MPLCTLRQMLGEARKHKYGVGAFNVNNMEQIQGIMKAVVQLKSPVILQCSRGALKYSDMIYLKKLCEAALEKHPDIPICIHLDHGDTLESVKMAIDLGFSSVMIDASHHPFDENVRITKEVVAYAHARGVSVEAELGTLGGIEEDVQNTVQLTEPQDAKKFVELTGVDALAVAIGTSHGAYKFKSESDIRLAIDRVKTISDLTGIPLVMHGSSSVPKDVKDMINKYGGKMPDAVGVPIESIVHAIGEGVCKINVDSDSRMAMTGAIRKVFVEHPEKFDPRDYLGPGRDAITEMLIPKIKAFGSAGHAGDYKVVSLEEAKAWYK
#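 Giardia FBPA (40 nM reagent) was preincubated 10 min at RT with compound (up to 57.5 uM final), then substrate plus GAPDH/TPI/NAD/arsenate coupling system with diaphorase/resazurin was added; resorufin fluorescence (525/598 nm) was read after 20 min.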
# FMDV inh = blocks foot and mouth disease virus. FMDV antiviral cell-based qHTS. AID 1159524. Potency, µM (top dose mostly 57.9 µM), without a hit: at the top dose activity change, negative = inhibition, hits mostly inhibitors. 410,000 compounds, 1.2% hits; calls by dose curve; tested in HEK293T cells; further: read-out not given here; potency means the concentration at half of the fitted maximal effect; nearly all actives have a fitted effect of over 45% in size
# Marburg entry inh = blocks Marburg virus binding to or entry into cells; Potency, µM (series often up to 37.8 µM), without a hit: at the highest dose activity change, negative = inhibition, most hits filed as inhibitors; AID 540276; 300,000 compounds, 1.8% hits; Marburg virus pseudotyped entry inhibition, cell reporter; calls by dose curve; tested in HEK293 cells; further: potency means the concentration at half of the fitted maximal effect
# Lassa entry inh = Lassa virus entry inhibition; Lassa virus pseudotype entry inhibition, cell reporter; Potency, µM (series often up to 37.9 µM), for the others: top-dose activity change, negative = inhibition, most hits filed as inhibitors; 300,000 compounds, 1.2% hits; calls by dose curve; tested in HEK293 cells; further: potency means the concentration at half of the fitted maximal effect; nearly all actives have a fitted effect of over 50% in size
# HCV inhibitor = HCV inhibition; Potency, µM (doses to about 41.8 µM), inactives show at the highest dose activity change, negative = inhibition, most hits filed as inhibitors; Huh7.5.1 HCVcc-Cre infection, luciferase reporter, 44 h; AID 651820; 340,000 compounds, 3.4% hits; further: potency means the concentration at half of the fitted maximal effect
#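 A cell-based infection assay in which seeded cells (1,000 per well) receive test compound after 4 h, are inoculated with HCVcc-Cre at approximately 0.5 moi, and are incubated 44 h before luminescence detection.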
# * hit, by the source's call; ? = inconclusive; . = no result given; [ ] = remark or other dose. An excerpt weighted towards active compounds, which were near 8.3% of everything screened. Unless noted, the call rests on the fitted dose curve; in most records, active means well fitted curve in the direction sought with a large enough effect; inconclusive means small, poorly fitted or top-dose-only effect, or another doubt; inactive means no such curve, though single readings can be large; an effect the other way counts as inactive or inconclusive. On the % scale 0 is the no-effect control and ±100 the full control effect.
SMILES,HCMV antiviral,FBPA Giardia inh,FMDV inh,Marburg entry inh,Lassa entry inh,HCV inhibitor
CSc1nnc(CNC(=O)c2cccc3ccccc23)n1-c1ccccc1C,.,.,1%,.,.,.
Cc1ccc2nc(-c3ccc(NS(=O)(=O)c4ccc(F)cc4)cc3)sc2c1,-94*,-5%,54%,?,?,?
CCCn1c(SCC(=O)Nc2cc(Cl)ccc2OC)n[nH]c1=O,39,-20%,?,-6%,-4%,10µM*
CC(=O)c1cccc(NS(=O)(=O)c2ccc(N/C=C\C(=O)c3ccc(C)cc3)cc2)c1,-2,5%,?,?,-3%,?
Cc1ccc2nc(NC3=NC4(CCCC4)C4=C(CCCC4=O)N3)oc2c1,-4,.,40µM*,.,.,.
COc1ccc(N2CCN(C(=O)COC(=O)CC(NC(N)=O)c3ccc(Cl)cc3)CC2)cc1 (stereo unspecified),-62*,.,?,.,.,.
CC(C)CC(c1nnnn1Cc1cccs1)N1CCN(c2nc3ccccc3s2)CC1 (stereo unspecified),?,2%,?,?,?,1%
Cn1c(=O)c2c(nc(NC(Cc3ccccc3)C(=O)O)n2Cc2ccccc2)n(C)c1=O (stereo unspecified),-30,5%,-21%,?,-18%,-6%
CCc1ccc2[nH]c(=O)c(CN(Cc3ccc4c(c3)OCO4)Cc3nnnn3C3CCCC3)cc2c1,-4,1%,?,?,8.2µM*,?
O=C(Nc1ccc2c(c1)OCCO2)c1ccc(Br)c(S(=O)(=O)N2CCOCC2)c1,-37,-2%,18µM*,?,?,?
Cc1ccc(NC(=O)c2ccc(Cl)c(S(=O)(=O)N3CCCCCC3)c2)nc1,-68*,.,?,-18%[46.1 µM],-30%,?
Cc1cc(C(=O)C(C)OC(=O)c2ccc(NC(=O)CC#N)cc2)c(C)n1-c1ccc(OC(F)F)cc1 (stereo unspecified),?,.,0%,?,14µM*,?
Cc1ccc(NC(=O)c2cc3ccccc3o2)nc1,53,.,?,?,5µM*,1%[8.37 µM]
Cc1cccc(NS(=O)(=O)c2ccc(C(=O)NCC3(N4CCCCC4)CCCCC3)cc2)c1C,-35,.,1%,11µM*,?,?
CC(O)C(NS(=O)(=O)c1ccc(Cl)cc1)C(=O)OCC(=O)c1c[nH]c2ccccc12 (stereo unspecified),47,-3%,16µM*,?,?,?
COc1cccc(O)c1CN1CCC(C(=O)Nc2ccc(Oc3cccnc3)cc2)CC1,?,.,-10%,11µM*,-26%,?
CCCCN(CCCC)S(=O)(=O)c1ccc(NC(=O)c2ccc([N+](=O)[O-])cc2Cl)cc1,-78*,-6%,?,?,?,?
Cc1cc(Br)cc2c1N(Cc1ccccc1OC(C)C)C(=O)C2=O,-88*,.,0%,?,?,.
O=C(c1cnccn1)N1CC(=O)N2[C@H](C1)[C@@H](c1ccc(Br)cc1)[C@@H]2CO,-4,.,.,.,.,.
Cc1ccc(Cn2ccnc2SCC(=O)Nc2nc3ccccc3s2)cc1,55,.,10%,.,-20%[46.1 µM],.
CN1CCN(C(c2ccc(F)cc2)c2nnnn2Cc2cccs2)CC1 (stereo unspecified),-17,1%,-6%,?,22%,-7%
CCN(CC)CCCNC(=O)CCc1c(C)nc2c(c1C)c(=O)n(C)c(=O)n2C,-65*,.,-14%,2%[46.1 µM],5%[46.1 µM],.
COc1ccc(NC(=S)NC(=O)c2ccc3c(c2)OCCO3)cc1,-22,.,-7%,?,-8%,-6%
Cc1cccc(C)c1-n1nnnc1C(c1cc2ccccc2o1)N1CCC(n2c(=O)[nH]c3ccccc32)CC1 (stereo unspecified),-67*,.,10µM*,.,.,.
COc1ccc(C(=O)Nc2ccccc2-c2nc3ccccc3s2)c(OC)c1,-8,.,-18%,.,-10%[46.1 µM],.
SMILES,HCMV antiviral,FBPA Giardia inh,FMDV inh,Marburg entry inh,Lassa entry inh,HCV inhibitor
Cc1ccc(-c2ccnc3cc(C)nn23)cc1,?,0%,26%,.,.,?
OC(c1ccc(F)cc1)c1ncc(-c2ccccc2Cl)[nH]1 (stereo unspecified),85,.,107%,.,.,.
COC(=O)C[C@H](NC(=O)Cn1cnc(C(=O)Nc2ccc(C)c(C)c2)n1)C(=O)OC,-65*,.,38%,2%,.,13%
COc1ccccc1NC(=O)COc1ccc(C(=O)OCC(=O)NC(C)(C)C)cc1OC,3,1%,22µM*,-6%[46.1 µM],.,?
Cn1cccc1-c1cc(C(=O)N/N=C/c2ccccc2Cl)[nH]n1,0,-4%,22%,.,.,-16%
CCCCOc1ccc(CSC(CC(=O)O)C(=O)O)cc1 (stereo unspecified),-29,26%,-2%,5%,-6%,?
CCN(CC)C(=O)CSc1nc2cc3c(cc2c(=O)n1CCCCCC(=O)NCCc1ccc(OC)c(OC)c1)OCO3,-83*,.,3%,.,16%[46.1 µM],.
CC(C)N(C(=O)[C@H]1C[C@H](CC(=O)NC(C)(C)C)C(=O)N2CCc3c([nH]c4cc(CCC(=O)N(C)C)ccc34)[C@]12C)C(C)C,-11,.,-8%,2%,.,0.5µM*
O=C(NCCc1nc2ccccc2n1Cc1ccc(Cl)cc1Cl)c1ccco1,5,.,0%,?,?,.
O=C(CN1CCN(c2ccc(Cl)cc2)CC1)NCc1ccccc1,-12,5%,-20%,?,6.3µM*,?
Nc1c(C(=O)N2CCOCC2)sc2nc3c(cc12)CCC3,44,-4%,21%,.,.,3%
Cn1cc(-c2cc3cnc(Nc4cccc(NS(C)(=O)=O)c4)cc3n2Cc2ccccc2)cn1,-88*,.,.,.,.,.
COc1ccc(Nc2nc(-c3ccc(OC)cc3)cs2)cc1,-10,1%,67%,.,.,-5%
COc1ccccc1N1CCN(C(=O)C2CCN(S(=O)(=O)c3cccs3)CC2)CC1,42,.,15%,0%[46.1 µM],?,.
FC(F)(F)c1cccc(NC(=S)N(CCCN2CCCC2)Cc2cccn2Cc2ccc(Cl)cc2)c1,-67*,-7%,28µM*,?,?,-8%
Cn1c(=O)c2c(nc(CN3CCN(c4ccccc4)CC3)n2CCCc2ccccc2)n(C)c1=O,43,.,-1%,26%,12%,18%
Cc1c(Cl)cccc1NC(=S)NCc1ccc(Cl)cc1,?,.,1%,?,-10%,-10%
CC1=CC(C)(C)N(S(=O)(=O)c2ccc(F)cc2)c2ccccc21,-29,-1%,?,?,-23%,9%
Cc1nc(SCc2nc3ccccc3[nH]2)c2oc3ccc(Br)cc3c2n1,-16,.,35µM*,.,.,.
COc1ccc(-c2nc3cc(NC(=O)Cc4ccc(Cl)cc4)ccc3o2)cc1OC,-94*,.,-20%,.,?,.
Cc1ccc2[nH]c3c(c2c1)CN(C(=O)CN1C[C@@H](C)O[C@@H](C)C1)CC3,.,.,.,6%,.,.
CSCC[C@H](NC(=O)c1ccc(Cl)c([N+](=O)[O-])c1)c1nc2ccccc2[nH]1,23,5%,?,10µM*,-29%,-8%
CCOC(=O)[C@@]1([C@@H](NC(=O)OC)c2cccc(F)c2)CCCC1=O,.,.,.,-13%[14.2 µM],.,.
COC(=O)C/C=C\[C@@H](C)[C@@H](/C=N\O[C@@H]1O[C@H](COC(C)=O)[C@@H](OC(C)=O)[C@H](OC(C)=O)[C@H]1OC(C)=O)NS(=O)(=O)c1ccc(C)cc1,.,-1%[12.9 µM],.,.,.,.
CCSc1nnc2c(n1)[nH]c1c(C)cccc12,?,-15%,.,?,-11%,32µM*
